# Activity calls are given as the source filed them.
# Key:
# [1] = system: Human papillomavirus type 1a protein E7 (residues 44-93); assay: HPV1a E7 fragment binders on microarrays, primary screen, biochemical, small-molecule microarray, residues 44-93, 635 nm fluorescence (AID 1108); conditions: small-molecule microarray binding, fluorescence 635 nm; higher = more signal;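 further: E7 fragment applied at 1 µg/mL in TBST for 1 h at 4 C; score combines spot fluorescence with its signal to noise ratio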
# [2] = modulators of HCV replicon luciferase signal, primary screen, HCV replication inhibitor project, Huh7 cells, luciferase reporter (AID 1109); conditions: 48 h, higher = more signal;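 further: huh7 hepatoma cells harbouring a luciferase neomycin HCV replicon reporter; luciferase luminescence as measure of HCV replicon replication; test concentration not given here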
# [3] = target: Left-right determination factor 2 (Homo sapiens) (UniProt O00292); assay: LEFTY2 binders on small-molecule microarrays, primary screen, biochemical, small-molecule microarray, 635 nm fluorescence scan (AID 1110); conditions: LEFTY2 binding, higher = more signal
# [4] = target: Calmodulin-1 (Homo sapiens) (UniProt P0DP23); assay: CALM1 binders on microarrays, EGTA buffer, profiling panel, biochemical, small-molecule microarray, Cy5-labelled CALM1 (AID 1111); conditions: Cy5-CALM1 binding fluorescence, higher = more signal;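 further: labelled calmodulin applied in Tris saline Tween buffer holding calcium plus EGTA and DTT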
# [5] = target: Calmodulin-1 (Homo sapiens) (UniProt P0DP23); assay: calcium-bound CALM1 binders on microarrays, profiling panel, artefact control for SMM control-protein annotation, biochemical, small-molecule microarray, Cy5-labelled CALM1, plus calcium (AID 1112); conditions: Cy5-CALM1 binding fluorescence, higher = more signal;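 further: score merges spot fluorescence with signal to noise from triplicate slides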
# [6] = small-molecule microarray binders of probe aWnt5a, primary screen, biochemical, biotinylated probe, 635/667 nm fluorescence (AID 1113); conditions: higher = more signal;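 further: score merges 667 nm fluorescence intensity with signal-to-noise per printed feature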
# [7] = small-molecule microarray binders of probe aShh, primary screen, biochemical, biotinylated probe, 635/667 nm fluorescence (AID 1114); conditions: higher = more signal;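 further: probe is biotin-labelled aShh protein from a stem cell growth factor screen; measures binding of labelled protein to compounds printed on the slide; score merges feature fluorescence at 667 nm with signal-to-noise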
# [8] = small-molecule microarray binders of probe aNog, primary screen, biochemical, biotinylated probe, 635/667 nm fluorescence (AID 1115); conditions: higher = more signal;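 further: probe is biotinylated aNog protein used at 0.15 µg/mL for 1 h at 4 C; z-score combines 667 nm fluorescence of each spot with its signal to noise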
# [9] = target: Torsin-1A-interacting protein 1 (Homo sapiens) (UniProt Q5JTV8); assay: LAP1 binders from COS7 cell lysate, primary screen, small-molecule microarray, 635/667 nm fluorescence (AID 1116); conditions: COS7-hLAP1 lysate binding, 635 nm fluorescence, higher = more signal
# [10] = target: Alpha-bungarotoxin (Bungarus multicinctus) (UniProt P60615); assay: alpha-bungarotoxin binders on microarray, profiling panel, artefact control for SMM control protein annotation, biochemical, small-molecule microarray, Alexa647 label, 635/667 nm fluorescence (AID 1117); conditions: alpha-BTX-A647 binding fluorescence, higher = more signal
# Albumin (Bos taurus) = Albumin (Bos taurus) (UniProt P02769); assay: bovine serum albumin binders on microarray, profiling panel, artefact control for SMM control protein annotation, biochemical, small-molecule microarray, Alexa647 label, 635/667 nm fluorescence (AID 1118); conditions: BSA-A647 binding, fluorescence 635 nm, higher = more signal;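 further: score merges 667 nm emission intensity and signal-to-noise per printed compound spot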
# [11] = small-molecule microarray binders of probe aXIP, primary screen, biochemical, NeuroSMM set, 635/667 nm fluorescence (AID 1119); conditions: higher = more signal, called active from +8 up or from −8 down;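 further: probe is the protein aXip251-270 applied at 1 µg/mL to compound-printed slides; binding of probe to printed compounds measured as 667 nm fluorescence plus signal to noise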
# [12] = small-molecule binders of probe aNOTCH3, primary screen, biochemical, small-molecule microarray, 635/667 nm fluorescence (AID 1120); conditions: higher = more signal;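 further: probe is a biotin-tagged antibody raised against NOTCH3 rather than NOTCH3 protein; score merges spot fluorescence near 667 nm with spot signal to noise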
# [13] = small-molecule binders of probe aNOTCH2, primary screen, biochemical, small-molecule microarray, 635/667 nm fluorescence (AID 1121); conditions: higher = more signal;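 further: score merges feature fluorescence read at 667 nm with its signal to noise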
# [14] = target: Carbonic anhydrase 2 (Homo sapiens) (UniProt P00918); assay: CAII small-molecule binders, profiling panel, biochemical, small-molecule microarray, Alexa647-labelled CAII (AID 1122); conditions: CAII-A647 binding fluorescence, higher = more signal
# [15] = COS7 lysate on small-molecule microarray, probe aHis, 635 nm (AID 1123); conditions: COS7 cell lysate, fluorescence, higher = more signal;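 further: z-score combines 667nm fluorescence intensity with signal-to-noise per printed compound spot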
# [16] = compound binding in COS7 lysate, probe aLAP1, primary screen, cell lysate, small-molecule microarray (AID 1124); conditions: probe aLAP1, fluorescence, higher = more signal;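 further: lysate comes from COS7 cells expressing LAP1 and is applied at 0.3 µg/mL; score merges spot fluorescence near 667 nm with signal-to-noise over triplicate slides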
# Sam68 (KHDRBS1) = assay: Sam68 small-molecule binders, primary screen, biochemical, small-molecule microarray, 635 nm fluorescence (AID 1125); conditions: small-molecule microarray binding, higher = more signal;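 further: score merges 667 nm channel intensity with signal to noise over triplicate slides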
# [17] = system: Chordin-like protein 2 (CHRDL2); assay: CHRDL2 small-molecule binders, primary screen, biochemical, small-molecule microarray, 635 nm fluorescence (AID 1126); conditions: small-molecule microarray binding, fluorescence 635 nm; higher = more signal;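 further: printed compound slides probed with Chrdl2 protein at 4 µg/mL for 1 h at 4 C; score merges 667 nm emission intensity with signal to noise over three replicate slides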
# [18] = target: Concanavalin-A (Canavalia ensiformis) (UniProt P02866); assay: ConA small-molecule binders, primary screen, artefact control for SMM control protein annotation, biochemical, small-molecule microarray, Alexa647 label, 635 nm (AID 1127); conditions: ConA-A647 binding fluorescence, higher = more signal;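 further: z combines 667 nm emission intensity with signal-to-noise across three replicate slides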
# Sequence of Concanavalin-A (Canavalia ensiformis) (P02866 whole entry, looked up): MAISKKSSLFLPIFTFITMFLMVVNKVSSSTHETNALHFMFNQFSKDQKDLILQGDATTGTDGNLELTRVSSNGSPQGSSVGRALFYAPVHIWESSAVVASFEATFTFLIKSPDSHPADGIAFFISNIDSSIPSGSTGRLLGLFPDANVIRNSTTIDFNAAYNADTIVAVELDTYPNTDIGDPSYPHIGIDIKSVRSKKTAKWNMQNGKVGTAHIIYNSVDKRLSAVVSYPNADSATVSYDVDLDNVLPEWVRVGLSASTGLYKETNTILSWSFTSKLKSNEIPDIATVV
# Sequence of Torsin-1A-interacting protein 1 (Homo sapiens) (Q5JTV8 whole entry, looked up): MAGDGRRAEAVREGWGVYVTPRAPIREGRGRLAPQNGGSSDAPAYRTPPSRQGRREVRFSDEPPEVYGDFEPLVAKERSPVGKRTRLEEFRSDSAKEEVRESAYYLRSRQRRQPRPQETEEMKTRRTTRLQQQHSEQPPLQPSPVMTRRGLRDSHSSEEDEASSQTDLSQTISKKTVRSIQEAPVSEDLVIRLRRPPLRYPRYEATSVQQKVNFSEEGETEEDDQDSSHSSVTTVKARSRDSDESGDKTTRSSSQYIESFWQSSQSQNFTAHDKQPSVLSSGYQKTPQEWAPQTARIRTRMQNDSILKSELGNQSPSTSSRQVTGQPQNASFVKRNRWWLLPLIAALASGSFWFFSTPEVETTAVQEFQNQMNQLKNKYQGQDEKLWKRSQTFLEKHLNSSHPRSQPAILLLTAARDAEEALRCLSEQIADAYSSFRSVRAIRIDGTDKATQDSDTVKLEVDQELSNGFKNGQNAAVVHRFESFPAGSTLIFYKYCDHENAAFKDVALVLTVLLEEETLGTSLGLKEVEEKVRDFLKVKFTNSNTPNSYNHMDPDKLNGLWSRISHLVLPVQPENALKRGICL
# Sequence of Alpha-bungarotoxin (Bungarus multicinctus) (P60615 whole entry, looked up): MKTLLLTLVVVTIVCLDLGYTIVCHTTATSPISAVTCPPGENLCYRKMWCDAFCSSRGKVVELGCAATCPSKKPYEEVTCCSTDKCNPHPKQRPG
# Sequence of Left-right determination factor 2 (Homo sapiens) (O00292 whole entry, looked up): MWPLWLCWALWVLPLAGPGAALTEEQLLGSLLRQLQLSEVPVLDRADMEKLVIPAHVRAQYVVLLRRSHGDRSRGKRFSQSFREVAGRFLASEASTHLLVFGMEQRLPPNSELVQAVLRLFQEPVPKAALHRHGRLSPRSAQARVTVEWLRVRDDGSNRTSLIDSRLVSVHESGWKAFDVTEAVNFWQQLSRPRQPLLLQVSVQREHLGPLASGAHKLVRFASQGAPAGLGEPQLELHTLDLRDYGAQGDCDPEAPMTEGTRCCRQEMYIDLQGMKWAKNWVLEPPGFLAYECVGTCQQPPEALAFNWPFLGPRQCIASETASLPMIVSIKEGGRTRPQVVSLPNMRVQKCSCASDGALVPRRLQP
# Sequence of Albumin (Bos taurus) (P02769 whole entry, looked up): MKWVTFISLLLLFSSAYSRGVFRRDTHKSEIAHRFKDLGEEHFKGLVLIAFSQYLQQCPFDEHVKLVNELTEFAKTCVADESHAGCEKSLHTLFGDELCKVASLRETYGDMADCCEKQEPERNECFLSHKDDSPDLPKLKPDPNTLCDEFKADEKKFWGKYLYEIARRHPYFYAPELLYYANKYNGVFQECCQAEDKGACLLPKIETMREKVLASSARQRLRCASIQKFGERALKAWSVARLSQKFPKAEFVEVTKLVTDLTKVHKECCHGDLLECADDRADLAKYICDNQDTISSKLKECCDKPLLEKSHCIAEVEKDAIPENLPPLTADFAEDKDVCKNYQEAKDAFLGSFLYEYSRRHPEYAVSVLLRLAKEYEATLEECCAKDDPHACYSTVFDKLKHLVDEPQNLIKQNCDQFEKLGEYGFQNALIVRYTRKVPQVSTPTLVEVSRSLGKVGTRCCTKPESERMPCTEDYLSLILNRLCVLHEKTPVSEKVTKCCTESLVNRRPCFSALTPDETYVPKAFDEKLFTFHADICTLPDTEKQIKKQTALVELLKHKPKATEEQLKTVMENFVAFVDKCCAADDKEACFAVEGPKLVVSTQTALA
Structure (SMILES),composite z-score [1],z-score [2],composite z-score [3],composite z-score [4],composite z-score [5],composite z-score [6],composite z-score [7],composite z-score [8],composite z-score [9],composite z-score [10],composite z-score (Albumin (Bos taurus)),composite Z-score [11],composite z-score [12],composite z-score [13],composite z-score [14],composite z-score [15],composite z-score [16],composite z-score (Sam68 (KHDRBS1)),composite z-score [17],composite z-score [18]
CC1(C)C(=O)C(c2ccccc2)=C2CN3C(=O)N(CCc4ccccc4)C(=O)C3(Cc3ccc(C(F)(F)F)cc3)C=C21 (stereo not given),1.19,-1.66,-0.668,1.36,0.858,0.0226,1.05,1.8,0.393,0.234,0.925,-0.301 (inactive),0.561,0.306,0.581,2.1,0.014,0.764,-1.06,0.702
CCCCCN1CC=CC23O[C@@H]4/C=C\CCC(C)OC(=O)C4[C@H]2C(=O)N(CCCCCCO)[C@@H]3C1=O (stereo not given in full),0.342,0.499,-0.78,-0.384,0.369,-0.202,-0.0146,-0.12,0.171,-0.267,0.548,0.928 (inactive),-0.311,-0.164,0.781,0.84,1.57,0.623,-0.41,-0.296
[N-]=[N+]=NCc1ccccc1C[C@@]1(C(=O)N2CCCCC2)N=C(c2ccc(OCCCO)cc2)O[C@@H]1c1ccccc1CN=[N+]=[N-],0.905,-2.73,-0.133,2.02,1.37,-0.101,-0.0626,1.31,1.01,1.5,0.36,0.569 (inactive),0.0435,0.0515,0.711,1.81,1.06,1.08,-1.07,1.09
CN1C(=O)C2C=CC(C(O)c3cc(C(F)(F)F)cc(C(F)(F)F)c3)N(Nc3ccccc3)C2C1=O (stereo not given),0.792,-1.08,-0.715,0.345,-0.151,-0.0346,-0.138,0.369,1.68,0.0299,0.969,0.309 (inactive),-0.149,-0.147,0.831,2.96,-0.23,0.891,-0.616,-0.0932
CC(C)C[C@@H]1NC(=O)[C@@H]2C[C@H](C(=O)NCCCCCC[N+](C)(C)C)[C@H](c3cccc(OCCO)c3)N2C1=O,1.31,-0.926,-0.184,-0.105,-0.744,-0.156,-0.0234,-0.249,0.369,0.446,-0.391,0.0931 (inactive),-0.0311,-0.128,0.511,2.37,0.241,0.584,0.562,0.644
COc1ccc(NC(=O)O[C@H]2[C@@H]3OC(=O)[C@H](Cc4cccc(Br)c4)C/C=C/C[C@@H](Cc4cccc(Br)c4)C(=O)O[C@H]3[C@@H](OC)O[C@@H]2CO)cc1,0.277,0.714,0.601,0.492,-0.062,-0.027,0.235,0.325,0.882,0.526,0.259,0.878 (inactive),0.111,0.683,0.507,0.84,0.782,0.355,0.145,0.173
COCCOC(=O)N1C(=O)[C@@]2(c3cc(C#CCCO)ccc31)[C@H](C(N)=O)[C@H]1C(=O)O[C@H](c3ccccc3)[C@H](c3ccccc3)N1[C@@H]2c1ccc(OCCO)cc1,1.28,-1.14,0.957,1.1,-0.351,-0.0303,0.0253,-0.371,1.46,0.787,0.489,0.206 (inactive),0.12,0.0248,0.354,2.21,0.667,1.29,0.618,1.15
O=C1O[C@H](c2ccccc2)[C@H](c2ccccc2)N2[C@H]1[C@@H](C(=O)N1CCCCCCC1)[C@]1(C(=O)Nc3ccc(C#CC4(O)CCCCCC4)cc31)[C@H]2c1ccccc1OCCO,1.59,-1.88,1.78,3.09,1.81,1.53,1.92,3.25,5.71,4.23,0.573,9.08 (active),2.18,1.13,1.02,5.1,1.42,1.34,1.73,0.952
